Source: PubChem BioAssay
The full list was thinned out, with hits kept by preference.
Tgondii IFNg: T. gondii growth inhibition with IFN-gamma, primary screen, cell-based; Toxoplasma gondii growth in IFN-gamma-treated host cells; hits give low values; activity change, negative = inhibition, % (concentration not given with the values); hit rate 3.8% among 69,000; AID 1259416, 2018; in the data active = activity change below about -70%, passing the limit was not always enough;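 note: host cells are HeLa cells infected with Toxoplasma gondii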
Starred values were filed as active, the others as inactive.

SMILES	Tgondii IFNg
CC(c1nncn1C(C)C)n1cc(CCc2ccccc2)nn1 (configuration not stated)	-4.1
CC[C@@]1(O)C(=O)OCc2c1cc1n(c2=O)Cc2cc3cc(O)ccc3nc2-1	-89.6*
C[C@@H]1CCCCO[C@H](CN(C)C(=O)C2CCCCC2)[C@H](C)CN([C@H](C)CO)C(=O)c2cc(NS(=O)(=O)c3ccccc3)ccc2O1	-145.5*
N#Cc1c(Nc2ccccc2F)sc2c(O)cc(=O)[nH]c12	117.3
O=C1Cc2c([nH]c3ccc([N+](=O)[O-])cc23)-c2ccccc2N1	-73.6*
CCCCOc1ccccc1C(=O)N1CCOC(C(F)(F)F)C1 (configuration not stated)	-6.8
COc1cc(CN2CCN3CCNC(=O)C3C2)ccc1N1CCCC1 (configuration not stated)	111.7
COc1ccc(-c2nc(-c3ccc(-c4csnn4)cc3)no2)cc1	5.1
CCc1ccc(S(=O)(=O)c2cnc(N3CCC(C(N)=O)(N4CCCCC4)CC3)nc2N)cc1	-78.4*
Cc1oc(-c2ccc(Cl)cc2)nc1Cn1ccn2nc(-c3ccc4c(c3)OCO4)cc2c1=O	8.9
Cc1cccc(C2(C(=O)Nc3nnc(C4CCCCC4)s3)CCOCC2)c1	-43.8
CC(C)N1CCOCC2(CN(Cc3cnn(C)c3)CCO2)C1 (configuration not stated)	0.9
COc1ccc(-c2nc3c(s2)CN(S(=O)(=O)c2ccc(C)c(C)c2)CC3)cc1OC	-98.4*
CCOC1COC2(CCN(C(=O)Cc3ccccn3)CC2)C1 (configuration not stated)	203.6
CCN1C[C@H](COC)[C@]2(CCN(C(=O)N3CCCC3)C2)C1	-11.4
Cc1cccc(OCC(=O)N2CCC(C(=O)NCCc3csc(-c4ccccc4)n3)CC2)c1	7.3
CCNC(=O)c1nc(-c2ccc(Cl)cc2)n2c1CCCCC2	-6.6
CCO[C@@H]1C[C@@H]2CN(C(=O)c3cscn3)CCN2C1	66.3
Cc1cccc(N2C(=O)c3cccc4c(N5CCNCC5)ccc(c34)C2=O)c1	0.4
NCC(=O)Nc1ccccc1-c1ccc(OC(F)(F)F)cc1	2.9
N#Cc1ccc(C#CCOC(=O)Nc2ccc(OC(F)(F)F)cc2)cc1	34.4
CCn1nc(C)c(NC(=O)CNCCS(=O)(=O)N(C)C)c1C	3.1
CO[C@@H]1CN(C)C(=O)c2cc(NC(=O)c3ccc(Oc4ccccc4)cc3)ccc2OC[C@H](C)NC[C@H]1C	-121.8*
Cc1cc(Cl)ccc1NC(=O)Cn1ncc2c(N3CCN(c4ccccn4)CC3)ncnc21	64.0
CN1CC(=O)N(c2cccc(F)c2)CC12CCN(C(=O)c1cccs1)C2 (configuration not stated)	10.0
SMILES	Tgondii IFNg
Cn1ccnc1-c1nc(NCCN2CCOCC2)ncc1-c1cccs1	4.6
CCOc1ccccc1C(=O)Nc1ccc(S(=O)(=O)Nc2cc(C)on2)cc1	-28.3
Cc1ccc(C2(O)CCN(C(=O)c3cccc(S(C)(=O)=O)c3)CC2)nc1	18.1
Cc1cc(C)n(CC(C)NCc2noc(C3CCCC3)n2)n1 (configuration not stated)	3.6
O=S(=O)(c1cccs1)N1CCOCC1	2.9
CCC(C(=O)N1CCC2(CC1)Nc1ccc(Cl)cc1-n1cccc12)c1ccccc1 (configuration not stated)	-127.7*
C=CCN(CCSc1ccccc1)C(=O)c1cccn1C	80.0
CC(=O)Nc1ccc(S(=O)(=O)N2CCC(n3cnc4cccnc43)CC2)cc1	-95.5*
CCOc1ccccc1C(=O)NCCc1sc(-c2ccc(Cl)cc2)nc1C	-106.0*
Cc1ccc(CS(=O)(=O)N2CCC3(CC(=O)N(c4ccccc4)C3)C2)cc1 (configuration not stated)	-5.1
COc1ccccc1C1OC(=O)CC1C(=O)O (configuration not stated)	86.5
Cc1ccc(CNc2cccc(C(=O)N3CCC(C(O)c4nccn4C)CC3)c2)cc1 (configuration not stated)	0.5
Cn1c(CN2CCCCC2)nc2cc(NC(=O)COc3ccc4c(c3)OCO4)ccc21	-12.0
Cc1cc(C2CCCN2C(=O)Cn2nc(C(F)(F)F)cc2C)on1 (configuration not stated)	0.2
CC(C)(C)c1ccc2[nH]c3c(c2c1)CCCC3=O	-84.5*
Cc1ccc(S(=O)(=O)N2CCc3onc(COCC4CC4)c3C2)cc1F	-4.3
CCOC(=O)c1nn(CCCc2ccccc2)c2c1CN(C(=O)c1noc3c1CCCC3)CC2	-8.8
COc1ccc2[nH]cc(CCNc3ccc(S(=O)(=O)C(C)C)nn3)c2c1	-112.6*
CO[C@H]1CN(C)C(=O)c2cc(NC(=O)c3ccc(Oc4ccccc4)cc3)ccc2OC[C@@H](C)NC[C@H]1C	21.5
COc1cccc(NC(=O)Nc2ccc3c(c2)C(=O)N(C)C[C@@H](OC)[C@@H](C)CN[C@@H](C)CO3)c1	-66.6
Cc1ccc(Nc2nc(C(=O)Nc3ccc(F)cc3C)nc3ccccc23)cc1	59.4
Cc1nc(-c2cccs2)sc1-c1ccnn1C(=O)NC(C)C	98.0
COc1cc(NC(=O)Nc2ccc(Cl)cc2)c(-n2c(C)ccc2C)cc1OC	166.1
COCCn1c2c([n+](Cc3cnccn3)c1C)C(=O)c1ccccc1C2=O	-83.3*
CCN1C(=O)[C@H]2CN(C(C)=O)C[C@@H]2C12CCN(S(=O)(=O)c1ccc(C)cc1)CC2	4.3
SMILES	Tgondii IFNg
CCOC(=O)C1CCN(CC(=O)NCCC2=CCCCC2)CC1	1.8
Cc1cc(C(=O)Oc2ccc(Cl)cc2)no1	0.0
O=C1Cc2cc(N3CC(C(=O)O)CC3=O)ccc2N1 (configuration not stated)	0.8
Cc1ccc(C2c3[nH]c4ccccc4c3CCN2C(=O)COc2ccccc2)cc1 (configuration not stated)	-116.9*
CCC(C(=O)NCCN1CCCC1)n1c2ccccc2c2cnn(C)c(=O)c21 (configuration not stated)	63.3
CN(C)CCN1CCOCC2(C1)CN(Cc1nccs1)CCO2 (configuration not stated)	-53.8
O=C(CO)N1C[C@H]2c3ccccc3C(OCC3CC3)[C@@H]2C1 (some centres not stated)	8.1
COc1ccc(-c2nc(Cn3ccn4nc(-c5ccc(Cl)cc5)cc4c3=O)c(C)o2)cc1	40.9
Cc1cc(C)cc(NC(=O)C(=O)NCCc2csc(-c3ccc(F)cc3)n2)c1	-92.9*
Cc1ccc2nc(NC(=O)CN3C(=O)CCc4cc(S(=O)(=O)N5CCCC5)ccc43)sc2c1	-14.1
O=C(c1ccccc1-c1ncc[nH]1)N1CC[C@@H](N2CCCCCC2)[C@H](O)C1	-1.7
CC(=O)N1Cc2ccccc2OC2(CCC(N(C)C(=O)c3cc(-c4ccco4)on3)CC2)C1 (configuration not stated)	-11.3
COc1cccc(-c2nc3cnccn3c2NCCC(=O)NC2CCN(C)CC2)c1	-17.8
CCc1ccc(-c2c(-c3ccccc3)ncn2CCS(C)(=O)=O)nc1	1.3
Cc1ccc(Cn2c(=O)c3nn(C)cc3n3c(=O)n(Cc4nc(-c5ccccc5)oc4C)nc23)cc1	-7.7
CN(C)CCNC(=O)Cn1ncc2c(N3CCN(c4ccccn4)CC3)ncnc21	-10.4
COc1ccc(C2c3[nH]c4ccccc4c3CCN2C(=O)Cc2cccs2)cc1 (configuration not stated)	228.7
Cc1ccc(Nc2nc(C(=O)Nc3cc(C)cc(C)c3)nc3ccccc23)cc1	-7.0
Cc1ccc(-c2nnc(-c3nc(NCc4ccccn4)c4ccccc4n3)o2)cc1	-94.1*
Cc1nsc(NC(=O)N2CCCN(C3CCCCC3)CC2)n1	3.7
